# TEAD-YAP block – TEAD-YAP interaction inhibition, primary screen, TEAD-YAP interaction inhibitor project, luminescence, HEK-TIYL cells; TEAD-Gal4/YAP UAS-luciferase luminescence; inhibition, % at 9.12 µM; 640,000 tested, 1.4% active; AID 1259422, 2018; in the data active means inhibition above about 32%;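 further: 0% = median of test compound wells and 100% = reference inhibitor wells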
# FBW7 act – FBW7 E3 ligase activators, primary screen, biochemical, AlphaScreen, human. F-box/WD repeat-containing protein 7 (Homo sapiens), Q969H0. AlphaScreen FBW7–phospho-cyclin E peptide binding, activator screen. normalized activity (activation), % at 26.1 µM. 650,000 tested, 0.13% active; in the data active means normalized activity above about 1.9%;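 further: purified mutant Fbw7 with reduced substrate affinity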
# MITF primary – MITF inhibitors, primary screen, biochemical, AlphaScreen, human; Microphthalmia-associated transcription factor (Homo sapiens), O75030; AlphaScreen MITF homodimerization, bead proximity signal; inhibition, % at 2.6 µM; 650,000 tested, 0.91% active; in the data active means inhibition above about 50%;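 further: 0% = vehicle wells with protein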
# GPR151 activ – activators of human GPR151, primary screen, cell-based, PathHunter beta-arrestin, luminescence | G-protein coupled receptor 151 (Homo sapiens), Q8TDV0 | PathHunter beta-arrestin GPR151 cells | activation, % at 11.2 µM | 650,000 tested, 1% active; in the data active means activation above about 4.9%;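 further: 0% = median of compound wells and 100% = cells with positive control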
# Active calls of the source: *. Compounds with a hit are over-represented: about 3.5% of the library has one in this group of screens.
SMILES,TEAD-YAP block,FBW7 act,MITF primary,GPR151 activ
CC(C)(C)c1ccc(-c2nn(CCC#N)cc2C=C(C#N)C#N)cc1,-6,0,-4,0
CCN1CCC(N(Cc2ccco2)C(=O)Nc2ccc(C)c(F)c2)CC1,-1,0,10,-1
COc1ccc(C2=C/C(=C/c3ccco3)C(=O)O2)cc1OC,-3,0,74*,-1
COc1cccc(OC)c1C(=O)NC(=S)Nc1ccc(Br)cn1,-17,0,-2,-1
Cc1cc(C)c(C)c(OCCn2ccnc2)c1,-10,2,13,-1
COc1cc(C(=O)N/N=C/c2cc(Br)cc(Cl)c2O)cc(OC)c1OC,58*,-1,27,1
COc1ccc(C2C(C#N)=C(N)N(c3ccc(C)cc3)C3=C2C(=O)CC(C)(C)C3)cc1OC (stereo unspecified),54*,0,0,-1
Cc1ccccc1NC(=O)/C(Cl)=C(\Cl)S(=O)(=O)C(C)C,52*,0,-15,-1
Oc1cccc2ccc(/C=C/c3ccc(Cl)cc3)nc12,46*,0,5,-2
COc1ccc(Nc2nc(-c3sc(C)nc3C)cs2)cc1,42*,0,15,-1
COc1ccc(S(=O)(=O)N2c3cc(C)ccc3C(C)=CC2(C)C)cc1,63*,0,6,1
Cc1cccc(NC(c2ccc(F)cc2)c2ccc3cccnc3c2O)n1 (stereo unspecified),86*,0,26,-2
O=C(CCc1nnc(Cc2c[nH]c3ccccc23)o1)N1CCCCC1CCc1ccccn1 (stereo unspecified),-5,0,-3,0
COC(=O)/C=C/CSc1nnc(-c2ccc(Cl)cc2Cl)o1,91*,0,13,1
O=C(NCc1ccccc1)Nc1ccc2c(c1)N(S(=O)(=O)c1ccc(F)cc1)CCC2,9,0,-3,0
COc1ccc(-c2csc(Nc3ccccc3OC)n2)c(OC)c1,-3,0,-5,-1
CC(C(=O)NCCC1=CCCCC1)n1c(=O)c2cccn2c2cccnc21 (stereo unspecified),14,0,12,1
CCc1ccc(-c2nc(CSCC(=O)N3CCN(CC)CC3)c(C)o2)cc1,37*,0,-7,0
COc1ccc(S(=O)(=O)NCCSCc2ccco2)c(Cl)c1Cl,-6,0,-6,-1
CC(=O)c1c(-c2ccccc2)[nH]c2ccccc12,46*,0,5,4
O=C(O)c1ccc(/C=C/c2nc3ccccc3s2)cc1,-40,0,-3,-2
Cc1ccc2nc(-c3sc4nc(C)ccc4c3N)[nH]c2c1,72*,0,-3,0
CCOC(=O)N1CCN(C(=O)N2c3ccccc3Sc3ccccc32)CC1,56*,0,-2,1
Cc1cc2oc(=O)cc(CN(C)CCO)c2cc1Cl,4,0,-19,1
Cc1ccc(S(=O)(=O)CCC(=O)Nc2cccc(C(F)(F)F)c2)cc1,3,0,4,2
SMILES,TEAD-YAP block,FBW7 act,MITF primary,GPR151 activ
COCCCNS(=O)(=O)c1ccc(OC)c(I)c1,-2,0,4,-1
O=C(Nc1ccc2c(c1)Cc1ccccc1-2)c1ccc([N+](=O)[O-])o1,9,0,3,1
C=C1C(c2ccc(C)cc2)=CCc2cc(C)cc(C)c21,54*,0,11,-5
Cc1ccc(C(=O)/C=C/Nc2ccc(F)cc2F)o1,61*,0,-13,-1
COc1ccc(-c2cc(NCCc3ccc(O)cc3)nc(N)n2)cc1,-44,0,7,-1
COc1ccc(/C=C2/SC(=Nc3ccc(O)cc3)NC2=O)c(OC)c1OC,0,0,0,2
CCc1c(C)sc(NC(=O)Nc2ccc(Cl)c(Cl)c2)c1C(N)=O,0,1,-4,-1
COc1cc2cc(C#N)c(SCC(=O)Nc3cc(C)on3)nc2cc1OC,-10,2.4*,31,-1
COc1ccc(N2CCN(CCN3CCCCC3)CC2)cc1,7,1,82*,-1
CCN(CC)c1ccc(/C=C2/C(=O)N(c3ccccc3)N=C2C)cc1,11,-2,68*,-1
CCc1ccc2nc(N3CCC(C(=O)NC4CCCCC4)CC3)sc2c1,70*,0,14,-1
CCCOC(=O)c1ccc(Br)c([N+](=O)[O-])c1,8,0,-1,1
